Results from PubChem BioAssay.
Records with an inconclusive call do not appear. The source made the active and inactive calls. Rule as the data show it, unless noted: active = percent of DMSO control GFP below about 86%; inactive = the rest, inconclusive results apart.

Key:
[1] = yeast TOR pathway RPL19A-GFP modulators, primary screen, cell-based, S. cerevisiae, multiplex flow cytometry (AID 1862);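 also: lower values mimic rapamycin by blocking the RPL19A rise seen in DMSO cells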; conditions: S. cerevisiae RPL19A-GFP strain, flow cytometry fluorescence, 3 h; at 10 µM; stronger effect = lower value
[2] = modulators of MEP2-GFP levels in yeast, primary screen, S. cerevisiae, multiplex flow cytometry (AID 1867;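 active = GFP response, as percent of the DMSO control, above the screen-wide mean plus 3 SD, about 139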;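 also: median GFP channel fluorescence of barcode-gated MEP2-GFP cells measured by flow cytometry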); conditions: S. cerevisiae MEP2-GFP strain, 3 h, at 10 µM, stronger effect = higher value, 100% means same as DMSO wells
[3] = modulators of CIT2-GFP expression in yeast, primary screen, S. cerevisiae, GFP fusion, multiplex flow cytometry (AID 1870;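 active = percent response above a set limit, the screen-wide mean plus 3 SD, cut at about 130% in these data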;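 also: barcoded CIT2-GFP strain pooled with four other GFP strains with rapamycin as positive control; median GFP fluorescence per well over plate mean of DMSO wells so 100% = DMSO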); conditions: 3 h, at 10 µM, stronger effect = higher value
[4] = modulators of LAP4-GFP expression in yeast, primary screen, S. cerevisiae, multiplex flow cytometry (AID 1873;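 active = GFP signal, as percent of the solvent control, above the screen mean plus 3 SD, about 149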); conditions: 3 h, at 10 µM, stronger effect = higher value
[5] = modulators of AGP1-GFP expression in yeast TOR pathway, primary screen, cell-based, multiplex flow cytometry, S. cerevisiae (AID 1887;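 active = GFP signal above the screen-wide mean plus 3 SD, that is over about 124.5% of the solvent control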;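 also: AGP1-GFP fusion strain of S. cerevisiae within a five-strain barcoded multiplex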); conditions: 3 h, at 10 µM, stronger effect = higher value
[6] = inhibitors of CD8+ T cell-vesicle binding, pilot screen, LFA-1/ICAM-1 modulator project, MLPCN validation set, flow cytometry (AID 2523;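 active = response below a set limit, under 55% cells CD8-positive and vesicle-bound, and CD8 cells' 90th-percentile brightness under 279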;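 as to vesicle binding response: mean PE anti-B7-1 fluorescence of CD8+ cells relative to row control; 100% = QL9-loaded vesicles with DMSO vehicle in the same plate row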); conditions: 2C mouse CD8+ T cells, at 7 µM, stronger effect = lower value; double positive events: measured here: CD8+/vesicle+ event percentage
[7] = target: Integrin beta-1 (Homo sapiens) + Integrin alpha-4 (Homo sapiens) (UniProt P13612+P05556); test: inhibition of HUTS-21 binding to VLA-4, pilot screen, VLA-4 allosteric modulator project, U937 cells, HUTS-21 mAb, flow cytometry, validation set (AID 2674;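 active = inhibition above 50%, about 3 SD of the validation set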;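 also: antibody binding induced by the VLA-4 ligand LDV present at three times its Kd; 0% = LDV ligand with antibody and no compound and 100% = antibody without LDV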); conditions: HUTS-21 LIBS mAb binding, at 6.7 µM, stronger effect = higher value, binding induced by LDV ligand
Integrin beta-1 (Homo sapiens) + Integrin alpha-4 (Homo sapiens), sequence (P05556 whole entry, looked up): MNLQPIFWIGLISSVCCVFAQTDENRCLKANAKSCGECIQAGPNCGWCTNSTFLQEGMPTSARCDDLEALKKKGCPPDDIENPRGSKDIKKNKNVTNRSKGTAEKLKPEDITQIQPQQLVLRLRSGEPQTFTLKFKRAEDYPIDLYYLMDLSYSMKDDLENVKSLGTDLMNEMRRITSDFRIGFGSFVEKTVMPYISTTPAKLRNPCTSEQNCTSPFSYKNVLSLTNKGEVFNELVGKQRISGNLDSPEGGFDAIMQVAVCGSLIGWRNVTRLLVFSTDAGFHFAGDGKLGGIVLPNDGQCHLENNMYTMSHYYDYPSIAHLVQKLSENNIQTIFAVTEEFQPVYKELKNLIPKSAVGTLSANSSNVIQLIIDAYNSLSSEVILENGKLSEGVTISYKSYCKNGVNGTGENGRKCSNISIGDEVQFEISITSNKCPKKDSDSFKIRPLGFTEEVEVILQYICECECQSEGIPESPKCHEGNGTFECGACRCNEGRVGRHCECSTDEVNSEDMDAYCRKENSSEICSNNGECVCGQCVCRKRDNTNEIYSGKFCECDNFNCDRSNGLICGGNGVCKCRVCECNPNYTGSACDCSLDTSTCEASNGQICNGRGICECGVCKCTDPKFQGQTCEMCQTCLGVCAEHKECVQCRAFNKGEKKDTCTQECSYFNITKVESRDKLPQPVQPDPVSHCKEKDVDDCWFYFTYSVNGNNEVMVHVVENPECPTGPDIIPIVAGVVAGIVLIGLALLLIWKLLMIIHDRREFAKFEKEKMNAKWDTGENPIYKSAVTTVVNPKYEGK
Integrin beta-1 (Homo sapiens) + Integrin alpha-4 (Homo sapiens), sequence (P13612 whole entry, looked up): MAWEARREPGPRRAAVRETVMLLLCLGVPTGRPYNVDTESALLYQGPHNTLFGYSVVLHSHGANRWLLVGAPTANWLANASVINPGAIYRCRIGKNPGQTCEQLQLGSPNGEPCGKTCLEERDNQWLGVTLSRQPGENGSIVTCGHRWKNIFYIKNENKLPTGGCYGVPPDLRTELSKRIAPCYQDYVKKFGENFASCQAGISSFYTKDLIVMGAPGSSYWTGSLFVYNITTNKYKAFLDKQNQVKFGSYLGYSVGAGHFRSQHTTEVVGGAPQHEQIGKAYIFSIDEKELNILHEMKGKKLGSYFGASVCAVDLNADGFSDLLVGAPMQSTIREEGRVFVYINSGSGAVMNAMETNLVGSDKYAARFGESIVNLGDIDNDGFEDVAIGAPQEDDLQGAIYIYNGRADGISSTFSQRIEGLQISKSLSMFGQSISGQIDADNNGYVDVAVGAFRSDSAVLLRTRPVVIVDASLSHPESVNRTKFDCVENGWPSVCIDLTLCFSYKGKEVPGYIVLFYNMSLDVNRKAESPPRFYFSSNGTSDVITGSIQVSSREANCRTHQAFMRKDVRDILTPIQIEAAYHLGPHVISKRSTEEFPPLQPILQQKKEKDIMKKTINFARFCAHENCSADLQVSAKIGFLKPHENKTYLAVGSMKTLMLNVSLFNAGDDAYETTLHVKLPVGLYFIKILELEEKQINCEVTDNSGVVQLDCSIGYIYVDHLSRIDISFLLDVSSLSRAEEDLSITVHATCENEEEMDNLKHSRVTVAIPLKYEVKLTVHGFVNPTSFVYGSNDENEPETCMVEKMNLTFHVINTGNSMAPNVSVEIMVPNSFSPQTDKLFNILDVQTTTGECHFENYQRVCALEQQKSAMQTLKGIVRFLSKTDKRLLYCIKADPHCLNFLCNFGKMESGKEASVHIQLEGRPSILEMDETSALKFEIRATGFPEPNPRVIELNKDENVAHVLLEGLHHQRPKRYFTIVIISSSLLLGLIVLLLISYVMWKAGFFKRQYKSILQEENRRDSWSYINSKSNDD

[8] = superoxide lowering in aged yeast cells, pilot screen, validation compound set (AID 2706;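 active = superoxide response below 65% of plate, a cut near 3 SD across the whole screen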;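 also: yeast exposed to compound for one week at 30 degrees C before staining; 100% = mean of all compound wells on the same plate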); conditions: S. cerevisiae aging, superoxide DHE fluorescence; at 10 µM; stronger effect = lower value
[9] = target: Beta-adrenergic receptor kinase 1 (Homo sapiens) (UniProt P25098); test: GRK2 binders displacing RNA aptamer, biochemical, validation, human GRK2, bead flow cytometry (AID 488806;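 active = aptamer binding inhibition above 30%, about 3 SD of noise from non-fluorescent compounds; inactive = inhibition at or below 30%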); conditions: bead-bound GRK2, FAM-aptamer displacement, at 10 µM, stronger effect = higher value
Beta-adrenergic receptor kinase 1 (Homo sapiens), sequence (P25098 whole entry, looked up): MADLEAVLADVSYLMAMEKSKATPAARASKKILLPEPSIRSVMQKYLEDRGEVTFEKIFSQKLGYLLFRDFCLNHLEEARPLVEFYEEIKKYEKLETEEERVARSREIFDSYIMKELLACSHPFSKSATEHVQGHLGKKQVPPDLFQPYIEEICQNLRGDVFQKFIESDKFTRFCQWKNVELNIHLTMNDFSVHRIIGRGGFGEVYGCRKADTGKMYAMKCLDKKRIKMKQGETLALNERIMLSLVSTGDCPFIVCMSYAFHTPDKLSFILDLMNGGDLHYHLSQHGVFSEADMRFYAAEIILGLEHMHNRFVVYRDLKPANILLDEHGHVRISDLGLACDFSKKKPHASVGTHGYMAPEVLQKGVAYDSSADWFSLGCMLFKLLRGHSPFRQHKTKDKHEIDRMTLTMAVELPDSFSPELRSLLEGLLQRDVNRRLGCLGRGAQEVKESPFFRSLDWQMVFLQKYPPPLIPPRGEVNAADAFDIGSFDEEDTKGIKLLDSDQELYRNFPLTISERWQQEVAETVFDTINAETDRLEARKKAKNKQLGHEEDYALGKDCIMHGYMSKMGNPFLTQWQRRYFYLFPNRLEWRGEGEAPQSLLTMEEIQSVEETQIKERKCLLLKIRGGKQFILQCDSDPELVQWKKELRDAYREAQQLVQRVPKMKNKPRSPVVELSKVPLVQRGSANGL

[10] = target: Beta-2 adrenergic receptor (Homo sapiens) (UniProt P07550); test: beta2AR agonists driving receptor internalization, pilot screen, cell-based, FAP fluorogen, flow cytometry, validation set (AID 504459;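 active = percent response above 42, roughly 3 SD of non-fluorescent test compounds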;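 also: agonist-driven loss of surface beta2AR via internalization measured by FAP dye flow cytometry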); conditions: Am2.2-beta2AR cells, FAP surface receptor flow cytometry; at 10 µM; stronger effect = higher value
Beta-2 adrenergic receptor (Homo sapiens), sequence (P07550 whole entry, looked up): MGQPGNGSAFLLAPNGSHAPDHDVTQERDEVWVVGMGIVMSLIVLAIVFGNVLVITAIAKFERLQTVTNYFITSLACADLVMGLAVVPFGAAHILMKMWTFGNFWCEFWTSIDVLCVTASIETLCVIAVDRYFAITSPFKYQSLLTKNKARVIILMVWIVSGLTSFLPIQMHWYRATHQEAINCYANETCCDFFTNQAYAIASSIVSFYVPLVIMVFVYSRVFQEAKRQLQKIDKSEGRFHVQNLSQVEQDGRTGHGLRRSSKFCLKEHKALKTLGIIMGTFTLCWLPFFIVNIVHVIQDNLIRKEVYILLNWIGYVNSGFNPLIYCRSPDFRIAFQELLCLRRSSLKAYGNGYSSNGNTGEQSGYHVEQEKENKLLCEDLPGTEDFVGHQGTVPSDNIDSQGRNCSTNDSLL

[11] = target: AP-2 complex subunit beta (Homo sapiens) (UniProt P63010); test: inhibitors of arrestin peptide binding to AP2, pilot screen, biochemical, validation set, GST-AP2 beads, flow cytometry (AID 504541;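 active = inhibition above 54%, about 3 SD of non-fluorescent compounds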;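 also: AP2 carries R879A mutation and is captured from E. coli lysate; bead-bound FITC arrestin peptide fluorescence measuring arrestin peptide binding to AP2; 0% = DMSO wells and 100% = excess unlabeled arrestin peptide control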); conditions: FITC arrestin peptide, at 10 µM, stronger effect = higher value, AP2 beta2 appendage fragment, R879A mutant
AP-2 complex subunit beta (Homo sapiens), sequence (P63010 whole entry, looked up, the tested form may be a part, one chain of several): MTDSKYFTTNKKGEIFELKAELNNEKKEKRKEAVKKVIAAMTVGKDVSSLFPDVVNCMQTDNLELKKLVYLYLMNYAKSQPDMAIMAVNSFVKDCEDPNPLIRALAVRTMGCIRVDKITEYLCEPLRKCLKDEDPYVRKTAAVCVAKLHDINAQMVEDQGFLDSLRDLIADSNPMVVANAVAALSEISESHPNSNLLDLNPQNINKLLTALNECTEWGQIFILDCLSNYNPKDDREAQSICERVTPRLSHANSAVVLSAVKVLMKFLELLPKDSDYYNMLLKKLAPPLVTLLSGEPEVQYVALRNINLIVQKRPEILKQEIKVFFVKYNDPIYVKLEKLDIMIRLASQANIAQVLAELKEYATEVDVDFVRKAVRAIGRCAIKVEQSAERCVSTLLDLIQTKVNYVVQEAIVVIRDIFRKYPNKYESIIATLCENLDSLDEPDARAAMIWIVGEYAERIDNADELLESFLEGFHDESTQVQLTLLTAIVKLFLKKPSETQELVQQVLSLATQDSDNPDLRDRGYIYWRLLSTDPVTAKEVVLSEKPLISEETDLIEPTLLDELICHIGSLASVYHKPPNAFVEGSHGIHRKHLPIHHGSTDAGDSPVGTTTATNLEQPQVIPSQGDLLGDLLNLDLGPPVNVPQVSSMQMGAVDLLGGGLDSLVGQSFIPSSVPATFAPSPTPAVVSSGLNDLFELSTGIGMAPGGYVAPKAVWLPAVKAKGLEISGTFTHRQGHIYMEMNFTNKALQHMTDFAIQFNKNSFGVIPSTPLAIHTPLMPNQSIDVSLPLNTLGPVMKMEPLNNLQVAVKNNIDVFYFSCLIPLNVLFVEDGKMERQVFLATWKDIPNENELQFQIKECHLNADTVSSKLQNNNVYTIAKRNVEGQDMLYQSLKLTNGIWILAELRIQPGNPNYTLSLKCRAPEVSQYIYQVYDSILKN

[12] = yeast V-ATPase proton transport modulators, S. cerevisiae, pHLuorin, HTS validation (AID 504600; in the data active = response above about 15%;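 also: plate controls were DMSO for no effect and reference compound for full effect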); conditions: S. cerevisiae pHLuorin cytosolic pH, at 10 µM, stronger effect = higher value
[13] = tested on: anti-desmoglein-3 scFv antibody binding to human DSG3; test: inhibitors of anti-DSG3 scFv binding to DSG3, pilot screen, biochemical, validation compound set, bead-based, flow cytometry (AID 588368;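 active = binding below the plate cutoff, the plate median minus 3 SD, with a reading above zero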;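 also: signal is the median channel fluorescence of bead-bound GFP antibody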); conditions: Protein G beads, DSG3-Fc, scFv-GFP binding, at 10 µM, stronger effect = lower value
[14] = inhibitors of fungal efflux pumps CDR1, CDR2, MDR1, pilot screen, validation compound set, multiplex, phenotypic (AID 588506;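 active = efflux inhibition above 0.42, the validation set average plus 4 SD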;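 also: Nile Red retained in cells so higher fluorescence means more efflux inhibition; 0 = negative control wells and 1 = enniatin B 25 µM full block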); conditions: S. cerevisiae pump-expressing triplex, Nile Red efflux flow cytometry; at 10 µM; stronger effect = higher value; the pumps come from Candida albicans
[15] = target: ATP-binding cassette sub-family B member 6 (Homo sapiens) (UniProt Q9NP58); test: ABCB6 transporter inhibitors, pilot screen, K562-ABCB6 cells, flow cytometry, validation set (AID 588550;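 active = inhibition above the screen-wide mean plus 3 SD, about 51%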;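 also: 0% = DMSO wells and 100% = benzethonium chloride 70 µM positive control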); conditions: K562-ABCB6 porphyrin accumulation, 1 h, at 10 µM, stronger effect = higher value
ATP-binding cassette sub-family B member 6 (Homo sapiens), sequence (Q9NP58 whole entry, looked up): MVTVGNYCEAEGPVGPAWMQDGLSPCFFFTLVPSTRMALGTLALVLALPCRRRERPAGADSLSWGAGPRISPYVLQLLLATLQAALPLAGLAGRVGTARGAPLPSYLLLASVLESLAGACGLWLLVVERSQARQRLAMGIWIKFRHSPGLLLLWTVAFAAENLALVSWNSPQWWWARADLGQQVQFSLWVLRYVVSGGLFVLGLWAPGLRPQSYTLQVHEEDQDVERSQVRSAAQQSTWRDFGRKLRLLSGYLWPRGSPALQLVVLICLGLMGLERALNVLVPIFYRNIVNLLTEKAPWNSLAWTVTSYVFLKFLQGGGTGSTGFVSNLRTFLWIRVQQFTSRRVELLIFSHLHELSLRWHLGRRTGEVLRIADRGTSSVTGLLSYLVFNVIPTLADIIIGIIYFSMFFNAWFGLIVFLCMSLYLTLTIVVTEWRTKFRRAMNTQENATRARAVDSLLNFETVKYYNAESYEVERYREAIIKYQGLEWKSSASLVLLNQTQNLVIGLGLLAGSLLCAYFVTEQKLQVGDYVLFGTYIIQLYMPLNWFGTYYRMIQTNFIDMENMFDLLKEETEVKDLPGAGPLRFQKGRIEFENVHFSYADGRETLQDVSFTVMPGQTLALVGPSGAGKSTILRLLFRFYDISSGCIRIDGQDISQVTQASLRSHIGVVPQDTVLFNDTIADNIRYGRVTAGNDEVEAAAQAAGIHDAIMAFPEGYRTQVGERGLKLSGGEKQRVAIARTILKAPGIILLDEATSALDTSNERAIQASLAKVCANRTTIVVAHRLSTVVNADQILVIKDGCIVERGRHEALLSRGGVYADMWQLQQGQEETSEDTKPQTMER

[16] = promoters of myeloid differentiation in arrested cells, primary screen, cell-based, GFP/MAC1 double positive, flow cytometry, validation set (AID 588685;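 active = differentiation response of at least 50%, scaled between solvent and reference control, from cells with both markers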;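 also: compound exposure lasts four days before antibody staining and flow analysis; 0% = DMSO wells and 100% = 5 µM fulvestrant positive control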); conditions: ER-HoxA9 marrow cells, stronger effect = higher value, normalized: vehicle 0, fulvestrant 100

| Compound | percent of DMSO control GFP [1] | GFP response vs DMSO [2] | percent response of DMSO control [3] | GFP response vs DMSO [4] | GFP response, % of DMSO [5] | double positive events [6] | vesicle binding response [6] | inhibition [7] | superoxide response (% of plate) [8] | aptamer binding inhibition [9] | response [10] | inhibition [11] | response [12] | binding (% of control) [13] | efflux inhibition (fraction of control) [14] | inhibition [15] | differentiation response [16] |
| --- | --- | --- | --- | --- | --- | --- | --- | --- | --- | --- | --- | --- | --- | --- | --- | --- | --- |
| O=C(CN1C(=O)/C(=C/c2cccc(Br)c2)SC1=S)Nc1cccnc1 | 101% (inactive) | 105% (inactive) | 101% (inactive) | 109% (inactive) | 109% (inactive) | 58.9% | 59.7% (inactive) | -19.9% (inactive) | 102% (inactive) | 0% (inactive) | -8.62% (inactive) | -4.86% (inactive) | 4.59% (inactive) | 99% (inactive) | -0.41 (inactive) | -10% (inactive) | 2.74% (inactive) |
| COC(=O)[C@H]1[C@H]2C[C@@H]3c4[nH]c5cc(OC)ccc5c4CCN3C[C@H]2C[C@@H](OC(=O)c2ccc(N)cc2)[C@@H]1OC | 105% (inactive) | 98.3% (inactive) | 111% (inactive) | 94% (inactive) | 102% (inactive) | 64.5% | 828% (inactive) | -393% (inactive) | 97% (inactive) | 3% (inactive) | -18.1% (inactive) | -1.6% (inactive) | -2.37% (inactive) | 104% (inactive) | -0.17 (inactive) | -53% (inactive) | 0.24% (inactive) |
| O=C(N/N=C\c1cc([N+](=O)[O-])ccc1N1CCOCC1)c1ccccn1 | 107% (inactive) | 102% (inactive) | 107% (inactive) | 100% (inactive) | 103% (inactive) | 59.8% | 142% (inactive) | -7.79% (inactive) | 104% (inactive) | -2% (inactive) | -1.25% (inactive) | 1.39% (inactive) | 4.27% (inactive) | 102% (inactive) | 0.35 (inactive) | -1% (inactive) | -11.9% (inactive) |
| COc1ccc(C(C)N2CC34C=CC(O3)C(C(=O)OCC(C)C)C4C2=O)cc1 (stereo unspecified) | 103% (inactive) | 107% (inactive) | 96.6% (inactive) | 92% (inactive) | 107% (inactive) | 63.5% | 5650% (inactive) | -10.8% (inactive) | 98.6% (inactive) | 1% (inactive) | -2.15% (inactive) | -17.5% (inactive) | 3.8% (inactive) | 96.9% (inactive) | 0.02 (inactive) | -4% (inactive) | -8.55% (inactive) |
| Cc1nc(-c2coc3c(CN(C)C)c(O)ccc3c2=O)cs1 | 92.6% (inactive) | 131% (inactive) | 104% (inactive) | 85.8% (inactive) | 88% (inactive) | 61.6% | 143% (inactive) | -26.5% (inactive) | 98.6% (inactive) | 6% (inactive) | 4.53% (inactive) | 2.27% (inactive) | -0.21% (inactive) | 105% (inactive) | -0.46 (inactive) | 11% (inactive) | -1.64% (inactive) |
| O=C(NCc1ccco1)/C(=C\C=C\c1ccccc1)NC(=O)c1ccccc1Br | 108% (inactive) | 107% (inactive) | 110% (inactive) | 110% (inactive) | 106% (inactive) | 60.6% | 139% (inactive) | -14.5% (inactive) | 95.8% (inactive) | 0% (inactive) | 12.9% (inactive) | 5.44% (inactive) | 1.56% (inactive) | 104% (inactive) | -0.045 (inactive) | -4% (inactive) | -3.11% (inactive) |
| COc1ccc(-c2[nH]ncc2CN(C)C(C)c2ccon2)c(OC)c1 (stereo unspecified) | 92.4% (inactive) | 137% (inactive) | 106% (inactive) | 78.7% (inactive) | 91% (inactive) | 61.9% | 143% (inactive) | 10.3% (inactive) | 99.7% (inactive) | 2% (inactive) | -3.13% (inactive) | 8% (inactive) | -3.5% (inactive) | 105% (inactive) | 0.01 (inactive) | 11% (inactive) | -4.91% (inactive) |
| Cc1c(OCC(F)(F)F)ccnc1CS(=O)c1nc2ccccc2[nH]1 (stereo unspecified) | 95.1% (inactive) | 101% (inactive) | 97% (inactive) | 119% (inactive) | 118% (inactive) | 58.8% | 153% (inactive) | -64.1% (inactive) | 111% (inactive) | 1% (inactive) | 24.6% (inactive) | -4.09% (inactive) | -4.18% (inactive) | 106% (inactive) | 0.04 (inactive) | -6% (inactive) | -4% (inactive) |
